Screening results (PubChem BioAssay)
Many of the other results were omitted from the sample, so hits are more common in it than they were.
Vaccinia mCherry: qHTS for Stage-Specific Inhibitors of Vaccinia Orthopoxvirus: mCherry Reporter Primary qHTS; Potency, µM (titrated, usually from 36.5 µM), for inactives: at the top dose activity change, negative = inhibition, hits mostly inhibitors; Vaccinia virus mCherry reporter infection, fluorescence; 0.63% of 310,000 active; AID 720579, 2013; calls by dose curve; tested in A549 cells; also: potency is read from the fitted curve at half-maximal effect; % is scaled to controls: 0 for no effect and ±100 for the full control effect; nearly all actives have a fitted effect of over 35% in size
Shiga inhibitor: A qHTS for Small Molecule Inhibitors of Shiga Toxin. Vero cells, Shiga toxin protein synthesis inhibition reporter. inhibition, % at 38.7 µM. 9.2% of 290,000 active; in the data active = inhibition mostly above about 28%, no sharp cut-off; inactive = mostly below about 43%; also: 0% is about no effect
Cycloheximide cs: Cycloheximide Counterscreen for Small Molecule Inhibitors of Shiga Toxin. cell reporter, cycloheximide protein synthesis inhibition counterscreen. max response, %. 12% of 300,000 active; in the data active = max response mostly above about 13%, no sharp cut-off; inactive = mostly below about 14%; also: read at 38.3 µM for the half of the compounds with a filed dose; 0% is about no effect
Marburg entry inh: qHTS for inhibitors of binding or entry into cells for Marburg Virus; 1.8% of 300,000 active; Potency, µM (series often up to 37.8 µM), for the others: top-dose activity change, negative = inhibition, hits mostly inhibitors; Marburg virus pseudotyped entry inhibition, cell reporter; AID 540276, 2011; calls by dose curve; tested in HEK293 cells; also: potency is read from the fitted curve at half-maximal effect; % is scaled to controls: 0 for no effect and ±100 for the full control effect
Vaccinia Venus: qHTS for Stage-Specific Inhibitors of Vaccinia Orthopoxvirus: Venus Reporter Primary qHTS | AID 720580, 2013 | 0.46% of 330,000 active | Potency, µM (doses to about 36.5 µM), without a hit: top-dose activity change, negative = inhibition, usual class: inhibitors | Vaccinia virus Venus reporter expression, fluorescence; calls by dose curve; tested in A549 cells; also: potency is read from the fitted curve at half-maximal effect; % is scaled to controls: 0 for no effect and ±100 for the full control effect; nearly all actives have a fitted effect of over 30% in size
LASV entry inh: qHTS for Inhibitors of binding or entry into cells for Lassa Virus | AID 540256, 2011 | 1.2% of 300,000 active | Lassa virus pseudotype entry inhibition, cell reporter | Potency, µM (highest dose often 37.9 µM), for inactives: at the highest dose activity change, negative = inhibition, most hits filed as inhibitors; calls by dose curve; tested in HEK293 cells; also: potency is read from the fitted curve at half-maximal effect; % is scaled to controls: 0 for no effect and ±100 for the full control effect; nearly all actives have a fitted effect of over 50% in size
An asterisk follows results filed as active; i = inactive; u = inconclusive; x = no result given; [ ] = dose if it differs, or a comment.

SMILES	Vaccinia mCherry	Shiga inhibitor	Cycloheximide cs	Marburg entry inh	Vaccinia Venus	LASV entry inh
Cc1n[nH]c(=S)n1/N=C/c1ccc(OCc2ccc(Cl)cc2)cc1	x	4	3	6%	x	18%
N#Cc1ccsc1NC(=O)COc1ccc(-c2nnco2)cc1	-20%	99*	35*	28%	-6%	23%
COc1ccc(OCc2nc(N)nc(Nc3ccccc3)n2)cc1	x	25	21*	u	x	0%
COc1ccc(C2=NN(CN3C(=O)C(=O)c4ccccc43)C(c3cccc([N+](=O)[O-])c3)C2)cc1 (stereo unspecified)	-12%[7.34 µM]	117*	13*	-17%[46.1 µM]	-4%[7.34 µM]	-14%
CCOc1ccc(NC2c3ccccc3C(=O)N2c2ccc(Cl)cn2)cc1 (stereo unspecified)	-9%	68*	11*	x	-1%	x
O=C(COc1ccc(Br)cc1Cl)NC(=O)NCc1ccccc1	-17%	18	-2	2%	-13%	u
CCCc1cc(C(=O)Nc2ccc(C(C)=O)cc2)no1	-10%	82*	42*	x	4%	x
COc1ccc(-c2cc3ccccc3[nH]2)cc1	-11%	100*	42*	11%[46.1 µM]	-7%	13%
CC(Oc1ccccc1F)C(=O)NNC(=O)CC(C)c1ccccc1 (stereo unspecified)	-20%	x	x	5%	-15%	u
Cc1cccc(OCc2nc(CC(=O)Nc3ccc(C)c(C)c3)cs2)c1	-19%	x	x	-1%[46.1 µM]	-10%	9%[46.1 µM]
Cn1c(SCc2ccccc2)nnc1-c1ccc(O)cc1	-10%	66*	31*	6%	-14%	u
O=C(Cc1ccccc1)N/N=C/c1ccc(OC(=O)/C=C\c2ccco2)cc1	x	49*	29*	25%	x	-7%
Cc1ccc(-c2nnn3c2nc(Cl)c2ccccc23)cc1	-13%	9	20	21%[46.1 µM]	9%	13%[46.1 µM]
O=C(Nc1ccc2c(c1)OCCO2)c1cc2ccccc2o1	3%	88*	24*	4µM*	9%	7.9µM*
Cc1ccsc1C(=O)NCCC(c1ccccc1)c1ccccc1	-18%	-1	-3	13µM*	-14%	u
CCc1ccccc1NC(=O)c1onc(C)c1Cl	-14%	12	4	-7%	-2%	x
Cc1ccc(C(=O)N2CCCC(Nc3cccc(F)c3)C2)cc1N1CCNC1=O (stereo unspecified)	-15%	-29	-1	12%	-20%	-1%
CCOC(=O)CS(=O)(=O)c1nc(-c2ccc(F)cc2)cc(C(F)(F)F)n1	x	-5	-7	u	10µM*	u
CCc1cnc2c(c1SCC(=O)Nc1ccc(Cl)cc1)c(=O)n(C)c(=O)n2C	-13%	x	x	x	-15%	20%[46.1 µM]
Cc1ccc(NC(=O)CSc2nc3ccc(NC(=O)c4cccs4)cc3s2)cc1	-15%	x	x	u	-7%	-12%[46.1 µM]
COc1ccc(/C=C/C(=O)N(C(C)C)C(C)C)cc1Br	x	51*	24*	-2%	x	2%
COCc1c(C(=O)Nc2nnc(C3CC3)s2)oc2ccccc12	-27%	x	x	x	-12%	x
c1ccc2nc(-c3nc4ccccc4[nH]3)ccc2c1	-9%[1.46 µM]	22	14*	u	-19%	u
CCc1ccc(NCc2cc3cc4c(cc3n(CC(=O)Nc3ccc(Cl)cc3)c2=O)OCO4)cc1	-3%	x	x	x	5%	14%[46.1 µM]
NC(=O)c1ncn(C2OC(CO)C(O)C2O)c1N (stereo unspecified)	-13%	x	x	x	-8%	x
SMILES	Vaccinia mCherry	Shiga inhibitor	Cycloheximide cs	Marburg entry inh	Vaccinia Venus	LASV entry inh
COc1ccc(NC(=O)CN(C)CC(=O)Nc2ccc(Cl)cc2F)cc1	-28%	18	-2	-5%[46.1 µM]	-4%	-17%[46.1 µM]
COc1ccc(-c2nc(Cn3c(SCc4cccc(F)c4)nc4ccncc43)c(C)o2)cc1OC	0%	8	12*	-4%	-7%	x
O=C(COc1ccc2ccccc2c1)N1CCN(c2ccccc2O)CC1	i	-2	-4	-3%	-11%	u
COc1ccc(N2CC(C(=O)NCCC3=CCCCC3)CC2=O)c(OC)c1 (stereo unspecified)	-9%	x	x	-5%	-13%	-17%
O=C(OCCOc1cccc(Cl)c1)c1ccc2ncsc2c1	13%	34	17*	-3%[46.1 µM]	0%	x
Cc1ccc(C)c(NC(=O)c2ccccn2)c1	-8%	47*	32*	8%	-15%	22%
N=NC(=O)c1ccccc1Nc1c(O)[nH]c2ccccc12	-7%	x	x	u	u	6.3µM*
c1ccc(Cc2ccc(OCCn3cncn3)cc2)cc1	-24%	-5	-2	-2%	-24%	1%
Cc1cccc(OCCSc2nc(N)cc(N)n2)c1	-22%	45*	20*	x	-5%	x
O=C(Nc1ccnn1C1CCN(C(=O)c2cc(Cl)ccc2F)CC1)C1CCOC1 (stereo unspecified)	x	11	8	x	x	x
COCCN1C(=O)CCC1(C)C(=O)Nc1ccc2ccccc2c1 (stereo unspecified)	7%	x	x	x	-5%	x
N#CCCN(C(=O)COC(=O)C1CCN(S(=O)(=O)c2cccs2)CC1)c1ccccc1	-3%	18	-2	8%[46.1 µM]	-10%	21%[46.1 µM]
CC(=O)Nc1cccc(-c2csc(C(C)(O)c3cccc(F)c3)n2)c1 (stereo unspecified)	u	x	x	x	-28%	x
O=C(Nc1ccc2cn[nH]c2c1)c1ccc(Cl)c(S(=O)(=O)N2CCOCC2)c1	-16%	5	45*	u	-8%	13%
O=C(NCc1ccc2c(c1)OCO2)c1cccc(F)c1	x	23	12	9%	-13%	3%
CN(CCO)C(=O)c1cn(C2CCN(Cc3c(F)cccc3Cl)CC2)nn1	-9%	x	x	x	21%	x
Cc1cnc(C(=O)OCC(=O)Nc2sc3c(c2C#N)CCC3)cn1	-9%	x	x	-16%	0%	-25%
Cn1c(-c2ccc(F)cc2)cnc1SCC(=O)Nc1ccccc1N1CCOCC1	-29%	56*	27*	-23%	-17%	0%
O=C(OCC1COc2ccccc2O1)c1c(F)cccc1F (stereo unspecified)	-22%	51	21*	13%	-12%	13%
CNC(=S)Nc1ccc2nc(C)oc2c1	-7%	-25	-2	5%[46.1 µM]	-16%	4%[46.1 µM]
CC(C)(C)NC(=O)CN(Cc1ccc2c(c1)OCO2)C(=O)CCC(=O)Nc1nccs1	i	38	15*	13%[46.1 µM]	-7%	-19%
C=CCSC1=C(C#N)C(c2ccccc2Cl)C(C(=O)c2cccs2)C(O)(C(F)(F)F)N1 (stereo unspecified)	-29%	-9	-1	u	-26%	-2%
COc1cc2nc(N3CCN(c4cc(C)ccc4C)CC3)nc(N)c2cc1OC	u	-21	-15	4.5µM*	10µM*	u
CCOC(=O)c1cnc2ccc(C)cc2c1Sc1ccc(F)cc1	x	67*	43*	5%[46.1 µM]	u	-8%
O=C(Nc1ccc2c(c1)OCO2)c1noc2c1CCCC2	-22%	53*	33*	7.1µM*	-14%	u
Oc1ccc(/C=N/N2CCCCC2)c(O)c1	3%	107*	49*	26%	-10%	19%
